Shown are actives, neighbours in structure and some others; about 3.6% of the full set was active somewhere.
BoNT A protease = inhibitors of Botulinum neurotoxin A light chain protease | inhibition, % at 10 µM | AID 588499 | actives 0.17% (n = 360,000) | multiplex microsphere protease substrate cleavage, flow cytometry; note: plate controls were buffer without enzyme for full effect and enzyme alone for no effect
Autofluor counter = compound fluorescence in toxin protease inhibitor counterscreen; fluorescence intensity (concentration not given with the values); actives 3.1% (n = 360,000); compound autofluorescence counterscreen, microsphere flow cytometry; stronger effect = higher value; in the data active = fluorescence intensity above about 16000; inconclusive = no clear call, values can overlap the other calls
MazF activator = MazEF (E. coli) toxin RNase activation; P0AE70; FAM/BHQ RNA-DNA oligo cleavage fluorescence, 5 h; activation, % at 20 µM; actives 0.32% (n = 350,000); AID 504720; in the data active = activation above about 50%
Target sequence (P0AE70 whole entry, looked up): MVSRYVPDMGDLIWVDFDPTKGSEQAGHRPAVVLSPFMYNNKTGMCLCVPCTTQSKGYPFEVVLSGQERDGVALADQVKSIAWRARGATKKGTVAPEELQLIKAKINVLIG
Anthrax LF inh2 = anthrax lethal factor protease inhibition; multiplex microsphere protease cleavage assay, LF; inhibition, % at 10 µM; actives 0.12% (n = 360,000); note: plate controls were buffer without enzyme for full effect and enzyme alone for no effect
BoNT-F LC inh = blocks Botulinum neurotoxin F light chain protease. Multiplex microsphere protease cleavage assay, flow cytometry. inhibition, % at 10 µM. actives 0.22% (n = 360,000); in the data active = inhibition above about 35%, passing the limit was not always enough; inconclusive = no clear call, values can overlap the other calls; note: plate controls were buffer without enzyme for full effect and enzyme alone for no effect
Active calls of the source: *; u = inconclusive; x = no result shown. Cut-off read from the data, not from the text of the source, unless noted: active = inhibition above about 30%; inconclusive = no clear call, values can overlap the other calls; inactive = below that.

SMILES	BoNT A protease	Autofluor counter	MazF activator	Anthrax LF inh2	BoNT-F LC inh
COc1ccc(CC/C(=N\O)C2(O)CCCCC2)cc1	-1.5	24221*	5.1	-3.3	-6.7
Cc1ccc(-n2nc(C)c3c2OC(N)=C(C#N)C3c2ccc(F)cc2)cc1 (stereo not given)	-0.3	22457*	1.3	0.9	-1.2
COc1ccc(-n2c(O)c(/C=N/NS(=O)(=O)c3ccc(C)cc3)c3ccccc3c2=O)cc1OC	-1.9	4926	-7.0	1.4	-12.5
Cc1cccc(NC(=O)CCS(=O)(=O)c2ccc3nc(C)sc3c2)c1	-0.2	5505	x	-6.8	-3.2
COc1ccccc1C/C(N)=N/OC(=O)COc1cccc2ccccc12	3.5	21885*	-6.2	-11.8	0.8
CCN(CC)S(=O)(=O)c1csc(C(=O)OCC(=O)c2ccccc2)c1	-1.9	17304*	-1.2	-4.4	-1.2
CCS(=O)(=O)NC(C)C(c1cccs1)N1CCN(c2ccc(OC)cc2)CC1 (stereo not given)	-0.4	5120	1.1	-7.9	-2.4
O=C(NCCc1c[nH]c2ccccc12)/C(=C\c1cccs1)NC(=O)c1ccccc1	-0.2	2605	1.5	1.1	-6.4
COc1ccc(-n2nc(C(=O)NCC(=O)N3CCC(C(N)=O)CC3)c3ccccc3c2=O)cc1	3.0	4136	1.7	-1.6	-0.7
O=C(Nc1ccccc1N1CCCC1)c1ccccc1F	1.3	3527	15.9	-1.6	10.5
CC(=O)Nc1ccc(N=Cc2nc(-c3ccc(C)cc3)oc2O)cc1	0.2	4024	245.1*	-4.7	-2.7
C=CCOc1ccccc1/C=C/C(=O)O	-1.6	22958*	6.3	-2.7	0.9
CC(C)OCCCNC(=O)c1ccncc1	2.0	18964*	2.4	2.0	3.2
CC(/C=C/c1ccco1)=N\NC(=O)c1cc(C)[nH]n1	u	23188*	9.6	-4.7	-0.2
COc1ccc(C(=O)N(CC2CCCO2)C(C(=O)NC2CCCC2)c2ccc(Cl)cc2)cc1OC (stereo not given)	3.3	21196*	-3.9	2.1	6.7
O=C(CCc1nc(-c2ccccc2Cl)no1)NCC1CCCO1 (stereo not given)	-0.6	4108	7.6	-4.9	-11.9
Cn1c(=O)c(=O)n(C)c2cc(S(=O)(=O)Nc3ccc4c(c3)OCCO4)ccc21	u	22407*	-1.1	-2.4	-1.8
COc1ccc(C(CNC(=O)c2cccc(S(=O)(=O)Nc3ccccc3OC)c2)N2CCCCC2)cc1 (stereo not given)	-3.4	7054	4.1	-3.4	4.9
CC[C@]12c3[nH]c4ccc(Cl)cc4c3CCN1C(=O)[C@@H](CC(=O)NCCC1=CCCCC1)C[C@@H]2C(=O)N1CCN(C(=O)C2CC2)CC1	-0.3	3891	15.4	4.0	-12.7
CCCCn1c(N)c(Sc2ccccc2)c(=O)[nH]c1=O	-7.6	25818*	9.0	-5.5	-9.8
O=C(CCc1ccccc1)NC(=S)Nc1cc(C(F)(F)F)ccc1N1CCOCC1	1.5	19113*	-11.3	-0.3	-2.4
O=S1c2ccccc2Sc2ccccc21	-0.4	2889	4.5	-6.1	6.5
CCN(CC)CCOC(=O)C1(c2ccccc2)CCCC1	-1.4	10889	2.7	-2.0	-6.4
CCOC(=O)c1sc(NC(=O)CN(CC(C)C)CC(C)C)c(C(=O)OCC)c1C	-3.9	22136*	7.8	-2.2	-7.9
O=C(CN1CCCCCC1)Nc1cccc(NC(=O)CN2CCCCCC2)c1	x	x	6.6	x	x
SMILES	BoNT A protease	Autofluor counter	MazF activator	Anthrax LF inh2	BoNT-F LC inh
Cc1nc(-n2cc(F)c(=O)[nH]c2=O)c2nc(C)oc2n1	-2.5	17089*	-8.1	-4.2	-4.2
CCn1c(=O)n(CC)c2cc(N3CCCC3)c(NC(=O)c3cc(Cl)ccc3OC)cc21	-3.7	5251	10.5	3.6	-3.9
CNC(=O)COC(=O)c1nc(-n2nc(C)cc2C)ccc1Cl	-0.8	24164*	0.5	-0.1	-2.8
Cc1ccccc1-c1noc(CCC(=O)NCC2CCCO2)n1 (stereo not given)	3.4	22713*	13.7	-2.0	6.2
CCC(C)(C(=O)NC1CCCCC1)N(CC1CCCO1)C(=O)CNC(=O)c1ccccc1 (stereo not given)	-0.3	4357	4.0	-0.4	2.7
CC(C)NC(=NCc1ccc(Cl)cc1Cl)Nc1ccccc1	-0.3	3605	7.3	0.4	-7.2
CCCC(=O)Nc1ccc2oc(-c3ccc(OC)c(Br)c3)nc2c1	2.9	21634*	-1.9	-5.7	3.3
Cc1ccc(N(Cc2ccc(C(=O)NC3CCCCC3)cc2)S(C)(=O)=O)cc1C	-0.3	4041	51.4*	1.1	-4.2
CSc1ncccc1C(=O)OCC(=O)N(C)Cc1ccc(C)cc1	-0.2	3975	6.1	-0.9	1.5
COc1ccc(C)cc1NC(=O)NCCC1=CCCCC1	-3.5	21584*	-4.9	-2.0	-5.4
O=C(NC1CCCCC1)N1CCCC(c2nc3ccccc3[nH]2)C1 (stereo not given)	14.3	15663	-6.5	-17.0	18.0
Cc1ccc([N+](=O)[O-])cc1N/C=C1\CCCCC1=O	6.6	4905	98.0*	7.6	-1.0
Cc1nn(-c2cc(N3CCNCC3)ccc2[N+](=O)[O-])c(=O)c2ccccc12	-0.4	3082	11.6	-1.8	-1.9
CC(C)c1csc(CN2CCC(C(=O)Nc3cccc(-c4ccco4)c3)CC2)n1	-0.3	4705	9.7	4.6	-0.5
CNC(=O)COC(=O)c1cc2c(C)nn(-c3ccc(F)cc3)c2s1	-1.2	16925*	-2.2	-0.6	-3.1
O=C(Cc1n[nH]c(=O)[nH]c1=O)N/N=C/c1ccccc1	0.5	5060	8.0	-2.4	-7.2
Cc1ccc(C(=O)c2oc3ccc(Cl)cc3c2NC(=O)CN2CCN(C)CC2)cc1	-1.2	5795	7.0	-3.4	6.7
Cc1ccc(-n2c(O)c(C=NCc3ccccn3)c3ccccc3c2=O)cc1	0.0	2678	1.1	-2.0	-2.9
C#CCN(C[C@H]1[C@H](OC(=O)NCC2CCCCC2)[C@H](OC(=O)NCC2CCCCC2)C[C@H]2C(=O)N(c3ccccc3)C(=O)[C@@H]12)S(=O)(=O)c1ccc(C)cc1	-0.5	3835	-2.8	-1.0	3.3
COC(=O)c1ccc2c(=O)[nH]c(CN3c4ccccc4CC3C)nc2c1 (stereo not given)	u	19519*	2.2	-6.7	-2.2
COc1ccc(C(=O)N[C@H](C(=O)OCc2nc3ccsc3c(=O)[nH]2)C(C)C)cc1	-50.4	13187	-0.9	-8.0	-66.9
COc1ccc(-c2c(C)n([O-])c(C)c(-c3ccccc3)[n+]2=O)cc1OC	2.1	21301*	3.6	-3.3	4.0
C=CCONC(=O)c1cc(OCC(F)(F)F)ccc1OCC(F)(F)F	-3.2	24141*	8.1	-2.0	-3.0
COc1cc(/C=N/N2CCN(c3ccccc3OC)CC2)ccc1OC(C)=O	-0.2	3650	-1.6	42.2*	u
Cn1c(=O)oc2cc(S(=O)(=O)NCCN3CCc4ccccc4C3)ccc21	-0.9	4614	0.0	-5.0	1.4
Cc1cccc(OCC(=O)N(Cc2ccco2)C2CCS(=O)(=O)C2)c1 (stereo not given)	0.0	5659	-6.2	-15.2	-0.6

Assay outcomes: PubChem BioAssay, several laboratories
